Results taken from PubChem BioAssay (NCI).
The panel holds about 83,000 compounds, 20% with a hit somewhere; the sample as a whole holds those more often.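 Testing used 96-well plates and a 48-hour single-concentration exposure. Example: -40 means 40% of the starting cells died.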 Activity calls are given as the source filed them.

What follows are molecules tested on M14 melanoma (assay: NCI-60 one-dose screen, 48 h (100 = growth as untreated, 0 = no growth, -100 = all killed)). Details: 10 µM unless noted.
Method: Growth inhibition of the M14 human tumor cell line is measured as a screen for anti-cancer activity. Cells are grown in 96 well plates and exposed to the test compound for 48 hours. Compounds are tested at a single concentration, which is 10^-5 M for most compounds. The reported endpoint is percent growth (GI% or GIPRCNT), where numbers from 0 - 100% represent growth inhibition, and numbers from -100% - 0 represent cell death. For example, a value of 40 represents 60% growth inhibition. A value of 0 means no net growth occurred over the course of the experiment. A value of -40 indicates 40% of cells at the beginning of the experiment died by the end of the experiment. A value of -100 means all cells are dead at the end of the experiment.
NCI-60 Human Tumor Cell Lines Screen was performed using the standard one-dose NCI protocol, which is described in more detail at https://dtp.cancer.gov/discovery_development/nci-60/default.htm.
Compounds with GIPRCNT values below 10 were considered active. Activity score was based on GIPRCNT using the following formula: […]
Score is 0 for GIPRCNT values of 100 or above, 50 for GIPRCNT values of 0, and 100 for GIPRCNT values of -100.

SMILES | growth
c1cncc(CNc2ccccc2-c2nnc(Nc3ccc4c(c3)OCO4)o2)c1 | 9.13% (active)
O=C1CN(CO)C(=O)CN1CO | 104% (inactive)
O=NC1CC=CCC1c1ccccc1 (stereo not given) | 105% (inactive)
COc1ccc(-c2nnc(COc3ccc(NC(=O)Nc4cc(C(F)(F)F)cc(C(F)(F)F)c4)cc3F)o2)cc1 | 18% (inactive)
O=C1NCC(Nc2ccc(Br)cc2Cl)C(=O)N1 (stereo not given) | 93.8% (inactive)
CC1=NN(c2ccccc2Cl)C(=O)/C1=C\c1cn(S(=O)(=O)c2ccc(C)cc2)c2ccccc12 | 82.1% (inactive)
C=CCOc1ccc2c(c1)CC[C@@H]1[C@@H]2CC[C@@]2(C)[C@H]1CC[C@]2(C)O | 88.7% (inactive)
COc1cc(Oc2cc(-c3cccnc3)ccc2NC(=O)Nc2ccc(F)cc2F)cc(OC)c1OC | 110% (inactive)
COc1ccc2nc3cc(Cl)ccc3c(N3CCN(c4ccnc(Nc5ccc(F)cc5)n4)CC3)c2c1 | 102% (inactive)
CCN1C2=C(SC(=S)C1=C1SC(C(=O)OC)=C(C(=O)OC)S1)SC(=Nc1ccc(OC)cc1)C2=O | -54.7% (active)
O=C(Nc1ccc(Nc2ccncc2)cc1)c1ccc(Nc2ccnc3ccc([N+](=O)[O-])cc23)cc1[N+](=O)[O-] | 92.7% (inactive)
O=C1/C(=C/c2ccc([N+](=O)[O-])s2)Oc2ccc(Br)cc21 | -54.1% (active)
COC(=O)[C@]1(CCSC)N[C@H](c2cn(-c3ccccc3)nc2C)[C@@H]2C(=O)N(c3ccccc3)C(=O)[C@@H]21 | 95.9% (inactive)
COc1ccc(-c2csc(NC(=O)c3cc(O)c(O)c(O)c3)n2)cc1 | 63.2% (inactive)
Cc1cc2cn3c4cccnc4[nH]c(=O)c3c2cc1C | 36.4% (inactive)
COc1ccc2[nH]cc(/C=C3/C(=O)Nc4ccc(Cl)cc43)c2c1 | 37.2% (inactive)
Cn1cc(-c2nc(-c3c[nH]c4ncccc34)cs2)c2cccnc21 | 42.5% (inactive)
CSc1nnc(C2=CC(=O)c3ccccc3C2=O)n1-c1ccccc1 | 92% (inactive)
COc1cc([C@@H]2c3cc4c(cc3C(O[C@@H]3O[C@@H]5CO[C@@H](c6cccs6)OC5[C@H](O)[C@H]3O)C3COC(=O)[C@@H]32)OCO4)cc(OC)c1O (stereo not given in full) | -43.2% (active)
O=C(NCCCO)c1cc(Cl)ccc1O | 30.3% (inactive)

SMILES | growth
CC[N+](CC)(CCOCCOCC[N+](CC)(CC)Cc1ccc([N+](=O)[O-])cc1)Cc1ccc([N+](=O)[O-])cc1 | 101% (inactive)
Cc1scc2c1N(C(=O)CN1CCN(C)CC1)c1ccccc1NC2=O | 111% (inactive)
COc1cc(/C=C/C(=O)Nc2ccc3c(c2)/C(=C\c2cccn2C)C(=O)N3)cc(OC)c1OC | 49.5% (inactive)
COc1cc(/C=C/C(=O)Nc2cccnc2Nc2cc(OC)c(OC)c(OC)c2)cc(OC)c1OC | 100% (inactive)
CCC(c1ccccc1)c1noc(CCN(CC)CC)n1 (stereo not given) | 96.7% (inactive)
CCCCCCCC/C=C/CCCCCCCC1=NC(C)(C)CN1CC(C)O (stereo not given) | 31.8% (inactive)
COc1c(C)c2c(c(O)c1C/C=C(\C)CCC(=O)OCCN1CCOCC1)C(=O)OC2 | 19.8% (inactive)
CCSc1nnc2n(Cc3ccccc3)c(=O)c3c(C)c(C(N)=O)sc3n12 | 112% (inactive)
OC(Cc1cccnc1)c1ccccc1 (stereo not given) | 106% (inactive)
CCOC(=O)C(C(C)=O)c1nc2sc3cc(Cl)ccc3n2c(=N)c1C#N (stereo not given) | 77.8% (inactive)
C=C(C)[C@H]1CC/C(C)=C/CC[C@]2(C)O[C@H]2CC/C(C=O)=C\C1O (stereo not given in full) | 115% (inactive)
COC(=O)CCC1=C(CC(=O)OC)C(C)=N/C1=C\c1[nH]c(-c2ccc[nH]2)cc1OC | 17.2% (inactive)
CCCCCCCCCCCCCCCCN=C(CC(=O)O)C(=O)O | 95.8% (inactive)
CCOC(=O)C1=C(COCCN)NC(C)=C(C(=O)OC)C1c1ccccc1Cl (stereo not given) | 48.6% (inactive)
O=C(Nc1ncc([N+](=O)[O-])s1)c1cccc([N+](=O)[O-])c1 | 44% (inactive)
CC(c1cc(Cl)ccc1O)c1cc(Cl)ccc1O | 22.7% (inactive)
O=C(CCc1nnc(Cn2cncn2)o1)c1nc2ccccc2[nH]1 | 111% (inactive)
Fc1ccc(-c2nnc(/C=C/c3cn(-c4ccccc4)nc3-c3ccccc3)o2)cc1 | 93.1% (inactive)
OCCOc1c(Cl)cc(Cl)cc1Cl | 107% (inactive)
CCN1C(=O)c2ccc3c4c(ccc(c24)C1=O)C(=O)N(CCCNCc1ccccc1OC)C3=O | -92.8% (active)
